Screens as filed in PubChem.
In the library only some 6% were active in any assay of this set; here they are far more common.
D1 potentiator: human D1 dopamine receptor positive modulation; P21728; HEK293 TREx D1 cells, calcium flux, dopamine EC20 potentiation; potentiation, % at 10 µM; actives 0.036% (n = 360,000); AID 504651; in the data active = potentiation above about 30%; note: 0% is about no effect
Target sequence (P21728 whole entry, looked up): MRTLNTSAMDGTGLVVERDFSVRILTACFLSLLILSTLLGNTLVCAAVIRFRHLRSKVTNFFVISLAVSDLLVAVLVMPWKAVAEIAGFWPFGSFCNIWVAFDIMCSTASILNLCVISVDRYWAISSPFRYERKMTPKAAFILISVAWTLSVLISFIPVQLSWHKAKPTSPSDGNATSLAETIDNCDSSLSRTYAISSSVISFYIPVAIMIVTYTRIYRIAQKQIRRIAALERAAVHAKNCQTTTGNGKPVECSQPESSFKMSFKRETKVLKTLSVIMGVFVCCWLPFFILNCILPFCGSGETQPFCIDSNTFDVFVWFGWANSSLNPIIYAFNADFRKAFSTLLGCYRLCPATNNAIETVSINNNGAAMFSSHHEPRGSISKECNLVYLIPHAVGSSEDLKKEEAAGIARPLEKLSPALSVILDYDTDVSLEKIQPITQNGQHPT
D1 ag: agonists of human D1 dopamine receptor; activation, % at 2 µM; actives 1% (n = 360,000); HEK293 T-REx D1 cells, calcium flux, agonist mode; AID 504660; in the data active = activation above about 30%; note: 0% is about no effect
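Inducible HEK293 T-REx D1 cells, force-coupled to calcium signalling, were plated at 4000 cells/well with tetracycline and held overnight at 30 C. After no-wash calcium dye loading, compound-evoked calcium rise over 180 s flagged agonists.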
D1 antagonist: antagonists of human D1 dopamine receptor. P21728. HEK293 TREx D1 cells, calcium flux, dopamine EC80; stronger effect = lower value. activity change, negative = inhibition, % at 10 µM. actives 3.2% (n = 360,000). AID 504652; in the data active = activity change below about -30%; note: % is set by controls: 0 for no effect and ±100 for the full control effect
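Cells carrying a force-coupled, tetracycline-inducible human D1 receptor report calcium flux. Each well gets a 10 s baseline, compound with 180 s monitoring, then an EC80 dopamine stimulus with a second 180 s kinetic read.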
D3 antag: blocks the human D3 dopamine receptor. P35462. D3R cells, DiscoveRx beta-arrestin luminescence, antagonist mode; stronger effect = lower value. max response, negative = inhibition, %. actives 2.5% (n = 360,000). AID 652054; in the data active = max response below about -50%; inconclusive = no clear call, values can overlap the other calls; note: % is set by controls: 0 for no effect and ±100 for the full control effect
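Cells expressing the human receptor were seeded at 1500 cells/well, incubated overnight at 37 degrees C in 5% CO2, then exposed to library compounds with dopamine controls for 90 minutes at 37 degrees C before luminescent detection.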
Chronic BCR inh: blocks chronic active B-cell receptor signaling | ABC-DLBCL IkBa-CBG/CBR reporter, luminescence ratio, 4 h | actives 0.05% (n = 340,000) | Potency, µM (series often up to 46.1 µM), for inactives: at the top dose activity change, negative = inhibition, hits mostly inhibitors | AID 493014; active = well fitted inhibition curve with a large enough effect in the signal ratio, with a control signal flat, not every such curve was filed as active; inconclusive = small, poorly fitted or top-dose-only effect, or effect the other way, or a change in a side signal; the % refers to the signal ratio;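 note: potency is the fitted concentration of half-maximal effect; plate controls were basal doxycycline-induced cells for no effect and cells given 10 µM MG132 for full effect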
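TMD8 human ABC-DLBCL cells with doxycycline-inducible IκBα–green luciferase fusion and unfused red luciferase, in 0.5% FBS medium; compounds up to 46 uM, 4 h at 37C. Green/red luminescence ratio, filter-overlap corrected, fitted to concentration-response curves.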
DRD3 agonist: D3 dopamine receptor (human) agonism; max activation, %; actives 0.58% (n = 410,000); AID 652048; D3R DiscoveRx beta-arrestin cells, luminescence, 90 min; P35462; in the data active = max activation above about 30%; note: 0% is about no effect
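Agonist mode: compounds and dopamine controls were applied to plated cells for 90 min at 37 degrees C after an overnight attachment at 1500 cells/well. Luminescent read-out followed 30 - 60 minutes at room temperature with DiscoveRx detection reagent.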
Starred values were filed as active, the others as inactive; ? = inconclusive; · = not tested or not shown.

SMILES	D1 potentiator	D1 ag	D1 antagonist	D3 antag	Chronic BCR inh	DRD3 agonist
COc1ccc(NC(=O)Nc2ccc(Br)cn2)cc1OC	0	0	-4	107	?	-2
Cn1c(C(=O)NCc2ccccc2)cc2oc3ccccc3c21	-8	1	-3	14	?	-3
O=c1c(N=Nc2ccccc2)c[nH]n1-c1ccccc1	·	·	·	-62*	·	-19
COc1ccc(-c2nnc(SCc3ccccc3)n2N)cc1	-5	63*	-29	-3	-1%	-5
O=C(C[C@H]1C/C=C\CC[C@H](Cc2ccc(F)cc2)C(=O)O[C@@H](c2ccccc2)CNC1=O)N[C@@H](CO)Cc1ccccc1	·	·	·	-17	-1%	-28
CCN(CC)CCSc1nc2ccccc2n1Cc1ccccc1	-17	11	-39*	-54*	2%	-17
Cc1ccc(S(=O)(=O)N(C)C)cc1NC(=O)C1CCN(C(=O)Nc2ccccc2)CC1	-6	2	-34*	-1	-11%	-9
O=C1CCN(CCc2ccccc2)CCN1[C@H](CSc1ccccc1)Cc1ccccc1	-8	13	-1	-22	?	-23
CCN(CC)S(=O)(=O)c1ccc2c(c1)N(CC(=O)N1CCN(c3cccc(C)c3)C(C)C1)C(=O)CO2 (stereo not given)	5	-1	9	·	26%	5
O=C(CCN1CCc2ccccc2C1)Nc1ccccc1	-2	2	9	-73*	?	-11
CCc1ccc(C2C(C(C)=O)=C(C(=O)OC)Nc3nnnn32)cc1 (stereo not given)	-5	0	-24	-57*	6%	-5
CCNC(=S)N1CCN(c2nc(-c3ccc(F)cc3)cs2)CC1	-5	3	4	-2	2%	3
O=C(Nc1cccc(F)c1)Nc1ccc2c(c1)CCC2	-10	20	-84*	7	2%	-1
CN1C(=O)Cc2cc([S+](=O)([O-])N3CCN([S+](=O)([O-])c4c(F)cccc4F)CC3)ccc21	-7	3	-13	·	·	·
COc1ccc(-c2cc(C(F)(F)F)nc(N3CCN(C)CC3)n2)cc1	-3	4	12	-66*	2%	1
CCC(Sc1nc2ccccc2c2nc(CCc3c(C)n[nH]c3C)nn12)C(=O)Nc1ccc(OC)cc1 (stereo not given)	1	1	17	·	-6%	7
O=C(OCC(=O)N1CCN(c2ccccc2)CC1)c1cc(F)c(F)cc1Cl	·	·	·	22	·	-10
CC(C)N(Cc1ccccc1)C(=S)NC1CCCCC1	-15	5	-31*	-1	10%	2
O=C(Nc1ccc(F)cc1)C1CCN(c2nc3ccccc3nc2C(F)(F)F)CC1	-3	8	1	·	·	5
COc1ccc(NC(=O)C2CCN(S(=O)(=O)c3ccc4[nH]c(=O)ccc4c3)CC2)c(OC)c1	-1	0	1	·	·	1
Cc1cc(C)c2c(CC(=O)Nc3ccc(F)cc3)coc2c1	1	10	-16	·	·	5
CC1(Oc2ccc(CC#N)cc2)CCN(Cc2ccccc2OC(F)F)C1 (stereo not given)	·	·	·	-25	·	-10
CN(CCOc1ccc(Cl)cc1)C(=O)c1cc(-c2ccco2)nc2ccccc12	-7	3	-14	17	?	42*
CN1C(=O)c2cccc3c(S(=O)(=O)Nc4cccc(C(=O)O)c4)ccc1c23	-2	0	-17	·	·	-4
COc1cc(/C=C/C(=O)N2C(=O)c3cccc(N)c3C2=O)cc(OC)c1OC	0	1	4	-82*	-26%	-10
SMILES	D1 potentiator	D1 ag	D1 antagonist	D3 antag	Chronic BCR inh	DRD3 agonist
CCOc1cc(S(=O)(=O)n2ccc(C)n2)ccc1Br	-6	8	-37*	-19	-1%	-5
O=C(NC12CC3CC(CC(C3)C1)C2)c1ccc(Br)o1	-5	9	-2	11	-1%	4
O=C(Nc1ccccc1)N1CCCN(c2ccc(C(F)(F)F)cc2[N+](=O)[O-])CC1	-3	11	-8	-27	0%	-3
Cc1cn2c(=O)c(S(=O)(=O)NCc3ccccc3Cl)c(C)nc2s1	0	0	0	·	·	2
C#CCOCCOCCOCCNc1nc(N2CCN(C(=O)CCCCCCCCCCNC(=O)[C@H]([C@@H](C)CC)n3cc(CCCCCN)nn3)CC2)nc(N2CCN(C(=O)CCCCCCCCCCNC(=O)[C@H](CCCCN)n3cc(CCCC(=O)O)nn3)CC2)n1	26	35*	60	-4	?	42*
CCn1c(=O)c(C(=O)NNC(=O)c2ccccc2F)c(O)c2ccccc21	-1	83*	-42*	-3	?	-2
